Bead autofluor: compound fluorescence in toxin protease inhibitor counterscreen; fluorescence intensity (test concentration not listed); 360,000 compounds, 3.1% hits; compound autofluorescence counterscreen, microsphere flow cytometry; stronger effect = higher value; in the data active = fluorescence intensity above about 16000; inconclusive = no clear call, values can overlap the other calls
BoNT A protease: BoNT/A light chain protease inhibitors, primary screen, biochemical, flow cytometry, MLPCN library; inhibition, % at 10 µM; 360,000 compounds, 0.17% hits; multiplex microsphere protease substrate cleavage; AID 588499, 2011
MazEF act: activators of E. coli MazEF toxin-antitoxin RNase, primary screen, biochemical, fluorescence, uHTS | FAM/BHQ RNA-DNA oligo cleavage fluorescence, 5 h | activation, % at 20 µM | 350,000 compounds, 0.32% hits | AID 504720, 2011; in the data active = activation above about 50%
BoNT F protease: BoNT/F light chain protease inhibitors, primary screen, biochemical, flow cytometry, MLPCN library; Botulinum neurotoxin type F light chain protease (Clostridium botulinum); inhibition, % at 10 µM; Multiplex microsphere protease cleavage assay; AID 588497, 2011; 360,000 compounds, 0.22% hits; in the data active = inhibition above about 35%, passing the limit was not always enough; inconclusive = no clear call, values can overlap the other calls
Anthrax LF prot: Bacillus anthracis LF protease inhibitors, primary screen, biochemical, multiplex microsphere, MLPCN library | Lethal factor (Bacillus anthracis), P15917 | multiplex microsphere protease cleavage assay | inhibition, % at 10 µM | 360,000 compounds, 0.12% hits | AID 588501, 2011
Target sequence (P15917 whole entry, looked up): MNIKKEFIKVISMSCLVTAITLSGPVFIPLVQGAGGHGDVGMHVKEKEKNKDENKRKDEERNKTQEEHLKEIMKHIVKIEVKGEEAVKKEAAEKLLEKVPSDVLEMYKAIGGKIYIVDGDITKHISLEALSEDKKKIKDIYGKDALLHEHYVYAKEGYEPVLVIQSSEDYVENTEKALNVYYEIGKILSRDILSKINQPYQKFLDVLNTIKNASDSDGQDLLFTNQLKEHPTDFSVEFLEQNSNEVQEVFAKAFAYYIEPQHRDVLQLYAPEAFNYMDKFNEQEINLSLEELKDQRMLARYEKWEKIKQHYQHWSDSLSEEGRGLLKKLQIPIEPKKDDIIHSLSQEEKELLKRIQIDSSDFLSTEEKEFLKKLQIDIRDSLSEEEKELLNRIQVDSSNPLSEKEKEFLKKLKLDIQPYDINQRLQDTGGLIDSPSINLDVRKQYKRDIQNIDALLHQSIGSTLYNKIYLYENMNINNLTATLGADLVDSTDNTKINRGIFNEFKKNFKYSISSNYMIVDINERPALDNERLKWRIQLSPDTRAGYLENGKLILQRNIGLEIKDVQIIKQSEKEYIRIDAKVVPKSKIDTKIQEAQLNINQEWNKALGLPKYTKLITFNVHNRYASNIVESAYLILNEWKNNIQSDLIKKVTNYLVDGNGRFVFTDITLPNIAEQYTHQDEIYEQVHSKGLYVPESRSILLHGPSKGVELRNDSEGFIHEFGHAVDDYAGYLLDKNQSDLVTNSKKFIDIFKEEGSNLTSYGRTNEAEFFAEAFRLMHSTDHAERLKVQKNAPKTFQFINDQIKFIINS
Numbers stand for hits; 0 = inactive; ? = inconclusive; - = no result given; + = active, no number. Most compounds without a hit are left out; they make up all but 3.7% or so of the library. Rule as the data show it, unless noted: active = inhibition above about 30%; inconclusive = no clear call, values can overlap the other calls; inactive = below that.

SMILES | Bead autofluor | BoNT A protease | MazEF act | BoNT F protease | Anthrax LF prot
COc1ccc(-c2cc(C(=O)NCc3ccc(C(F)(F)F)cc3)[nH]n2)c(C)c1 | 0 | 0 | - | 0 | 0
CC(NC(=O)c1ccc(F)cc1)c1nc2ccccc2n1Cc1ccccc1F (stereo unspecified) | 26278 | 0 | 0 | 0 | 0
CC(=O)Nc1ccc(NC(=O)c2cc(=O)c3ccccc3o2)cc1 | 0 | 0 | 0 | 0 | 0
COc1ccc(NC(=O)C2CCN(S(=O)(=O)c3ccc(C)cc3)CC2)cc1OC | 25551 | 0 | 0 | 0 | 0
CCCC1NC(=O)c2cccnc2-n2c1nc1cc(C)cc(C)c1c2=O (stereo unspecified) | 0 | 0 | 0 | 0 | 0
CCc1ccc([C@@H]2C[C@H]3CN(Cc4ccccc4OC)C(=O)[C@]34CCCN24)cc1 | 24775 | 0 | 0 | 0 | 0
COc1ccc(C(=O)NC(C(=O)NCC2(N3CCCCC3)CCCCC2)C(C)C)cc1 (stereo unspecified) | 0 | 0 | 0 | 0 | 0
COc1cccc(C(=O)Nc2cccc(NC(C)=O)c2)c1 | 0 | 0 | 0 | 0 | 0
O=C(Nc1cccc(Oc2ccccc2)c1)c1ccc(-n2cncn2)c2ccoc12 | 0 | 0 | - | 0 | 0
Nc1c(C(=O)NCc2ccc3c(c2)OCO3)nnn1CC(=O)Nc1ccc(Br)cc1 | 0 | 0 | 90.4 | 0 | 0
CCOC(=O)Cc1cc(=O)[nH]c(/N=C(\N)Nc2ccc(C)cc2C)n1 | 23280 | 0 | 0 | 0 | 0
C[C@@H]1CN([C@H](C)CO)C(=O)c2cc(C3=CCCCC3)cnc2O[C@@H]1CN(C)Cc1ccccc1C(=O)O | 0 | 0 | 0 | 0 | 0
O=c1cc(CSc2nnc(COc3ccc(Cl)cc3)o2)c2ccccc2[nH]1 | 0 | 0 | 51 | 0 | 0
COC(=O)c1ccccc1NC(=O)Oc1ccc(C(C)C)cc1 | 24059 | 0 | 0 | 0 | 0
COc1ccc(CNc2cccnc2)c(OC)c1OC | - | - | 0 | - | -
Cc1cc2c(c(CO)c1CCO)C(=O)[C@@H](C)[C@@H]2O | 0 | 0 | 0 | 0 | 0
O=C(NCCc1ccccc1)c1ccccc1F | 0 | 0 | 0 | 0 | 0
O=c1[nH]c(=O)n(-c2cccc(Cl)c2)c(O)c1/C=N/c1ccccn1 | 0 | 0 | 0 | 0 | 0
Cc1ccc(S(=O)(=O)NC(=O)Nc2ccc(F)cc2)cc1 | 16339 | 0 | 0 | 0 | 0
COc1cccc(NC(=O)C2(C)CCCN(C(C)C)C2)c1 (stereo unspecified) | 0 | 0 | - | 0 | 0
CCCc1cc(=O)[nH]c(SCc2cc(Cl)ccc2OC(F)F)n1 | 24635 | 0 | 0 | 0 | 0
C=CCSc1nc(=O)n2cccc(C)c2n1 | 21125 | 0 | 0 | 0 | 0
Cc1ccc(NC(=O)CSc2nnc(-c3ccncc3)n2N)cc1C | 24163 | 0 | 0 | 0 | 0
O=C(CSc1nnnn1-c1cccc2ccccc12)Nc1ccc(N2CCOCC2)c(Cl)c1 | 16201 | 0 | 0 | 0 | 0
COc1ccc(/C=C/C(=O)C2CC2)cc1COc1cccc(C)c1C | 0 | 0 | 0 | 0 | 30.7
SMILES | Bead autofluor | BoNT A protease | MazEF act | BoNT F protease | Anthrax LF prot
COC1=NS(=O)(=O)c2ccccc21 | 0 | 0 | 0 | 0 | 0
COc1ccc(S(=O)(=O)Nc2cccc(NC(C)=O)c2)cc1 | 17504 | 0 | 0 | 0 | 0
COc1ccc2oc(C(=O)OCC(=O)Nc3cc(S(=O)(=O)N4CCOCC4)ccc3C)c(C)c2c1 | ? | 0 | 61 | 0 | 0
CC(C)(C)c1cnnn1-c1ccc(NC(=O)c2ccc(Br)o2)cc1 | 20983 | 0 | 0 | 0 | 0
COc1ccc(OC)c(-n2c(O)c(C=NCc3ccc4c(c3)OCO4)c(=O)[nH]c2=O)c1 | 16727 | 0 | 0 | 0 | 0
O=C1OCc2cc(NC(=O)C3CCCCC3)ccc21 | 20191 | ? | 0 | 0 | 0
COc1ccc(/C=C2\SC(c3ccc(C)cc3)=NC2=O)cc1OC | 0 | 0 | + | 0 | 0
C/C(=N\NC(=O)c1ccccc1)c1ccc2c(c1)OCO2 | 22585 | 0 | 0 | 0 | 0
CC(=O)NC1(C(F)(F)F)C(=O)N(Cc2ccccc2)C2=C1C(=O)CC(C)(C)C2 (stereo unspecified) | 0 | 0 | 0 | 0 | 0
Nc1nnc(SCc2ccc(F)cc2Cl)s1 | 21708 | 0 | 0 | 0 | 0
COC(=O)[C@@H](NC(=O)Nc1ccc(OC)cc1)C(C)C | 0 | 0 | 0 | 0 | 0
CC1CCN(CCCNC(=O)c2ccc(N3CCCC3=O)cc2)CC1 | 0 | 0 | 0 | 0 | 0
Cc1nc(C(F)(F)F)ccc1C(=O)N1CCC1(C)C(=O)Nc1ccc2c(c1)OCO2 (stereo unspecified) | 0 | 0 | - | 0 | 0
CCOCCCNC(=O)C1c2ccccc2C(=O)N2CCc3ccccc3C12 (stereo unspecified) | 16166 | 0 | 0 | 0 | 0
COCCSc1ccccc1C(=O)Nc1nnc(COC)s1 | 23162 | 0 | 0 | 0 | 0
Cc1cccc2c1N(N=O)CCC2 | 0 | 0 | 0 | 0 | 0
COc1ccccc1Cc1c(-c2cccc(Br)c2)nc2ccc(Cl)cn12 | 0 | 0 | - | 0 | 0
O=C(Cc1ccccc1[N+](=O)[O-])Nc1ccc2c(c1)OCCO2 | 0 | 0 | 0 | 0 | 0
O=C(Nc1cccc(Cl)c1)c1ccc2sc([C@H]3C[C@H](O)[C@@H](CO)O3)nc2c1 | 0 | 0 | - | 0 | 0
CN(Cc1ccc(Cl)c(Cl)c1)C(=O)C1CC(=O)N(c2ccc3c(c2)OCCO3)C1 (stereo unspecified) | 0 | 0 | 0 | 0 | 0
Cc1ccc(-c2nnn(CC(=O)N(CC(=O)NC3CCCC3)c3cnc4ccccc4c3)n2)o1 | 20315 | 0 | 0 | 0 | 0
CCOc1ccc(C(=O)c2nc3c(n2O)CCCCC3)cc1 | 0 | 0 | 0 | 0 | 0
O=C(Cc1ccccc1)N1CCCC1c1ccccc1 (stereo unspecified) | 21410 | 0 | 0 | 0 | 0
CCOC(=O)N1CCN(C(=O)CN(C2CCCCC2)S(=O)(=O)c2ccc(Cl)cc2)CC1 | 22589 | 0 | 0 | 0 | 0
COc1ccc(/C=C/C(=O)NNC(=O)C(C)Oc2ccccc2F)cc1OC (stereo unspecified) | 0 | 0 | 0 | 0 | 0
Cc1cc(NC(=O)CSc2nc3ccsc3c(=O)n2CCCCC(=O)O)no1 | 16845 | 0 | 0 | 0 | 0
CCC(=O)N1CCCN(S(=O)(=O)c2ccc(C)cc2)C1c1ccc(OC)cc1 (stereo unspecified) | 0 | 0 | 0 | 0 | 0
CCc1ccc(NC(=O)CSc2nnc(-c3ccccn3)n2C)cc1 | 19708 | 0 | 0 | 0 | 0

Assay outcomes from PubChem.
